Measurements reported in ChEMBL document CHEMBL1157539, “Thousands of chemical starting points for antimalarial lead identification” (Nature, 2010).
Several values for one entry are separate records, joined by “and”; a condition that tells them apart may be missing. Equal entries are not always repeated.

Tested on: Plasmodium falciparum
Experiment: GSK_TCMDC: Inhibition of Plasmodium falciparum 3D7 in whole red blood cells, using parasite LDH activity as an index of growth. Test compounds present at 2uM
Format: functional

Row | Structure (SMILES) | Inhibition
1 | COc1ccc2nc3cc(Cl)ccc3c(Nc3ccc(Oc4ccc(Nc5c6ccc(Cl)cc6nc6ccc(OC)cc56)cc4)cc3)c2c1.Cl | 86%
2 | Cc1nc(C)c(-c2ccc(Oc3ccc(OC(F)(F)F)cc3)cc2)c(OC(=O)c2ccc(CN(C)C)cc2)c1Cl | 98%
3 | COc1ccc(-c2cnc(N)nc2N)cc1Cl | 84%
4 | COc1cccc(Cn2ccc3c4c(N)nc(N)nc4ccc32)c1 | 99%
5 | COCCOCCOCCn1ccc2c3c(N)nc(N)nc3ccc21 | 97%
6 | CC(C)c1ccc(Cn2cc(-c3ccncc3)c3cc(OCc4ccccc4)ccc32)cc1.Cl | 99%
7 | CCC(=C(CC)c1ccc(O)c(CNC2CCCCC2)c1)c1ccc(O)c(CNC2CCCCC2)c1.Cl | 100%
8 | CC(=O)Nc1ccc(OCCCCCOc2ccc(NC(C)=O)cc2Cl)c(Cl)c1 | 93%
9 | COc1cc(Cc2cnc(N)nc2N)cc(OCCCC#N)c1OC | 86%
10 | CCNCCCC(C)Nc1ccnc2cc(Cl)ccc12.O=C(O)C(=O)O (stereo not given) | 100%
11 | COc1cc2c(cc1OC)C(C)(C)CN1Cc3c(c(CO)c(OC)c(OC)c3OC)CC21.Cl (stereo not given) | 95%
12 | CCCCCCCCCC(=O)NCC1CC(Br)=NO1 (stereo not given) | 87%
13 | COc1ccc(Cc2cnc3nc(N)nc(N)c3c2C)cc1OC.O=S(=O)(O)CCO | 93%
14 | CC(C)CNc1nc(N)nc2ccc3c(ccn3CC(C)C)c12 | 99%
15 | Nc1nc(N)c(-c2ccccc2)c(=O)[nH]1 | 83%
16 | CCOc1cc2ncnc(Nc3ccc(OCc4c(Cl)cccc4Cl)c(OC)c3)c2cc1OCC.Cl | 89%
17 | Cl.c1ccc2c(c1)cc(CNCCCN1CCN(CCCNCc3cc4ccccc4c4ccccc34)CC1)c1ccccc12 | 100%
18 | CCOc1cc(Cc2cnc(N)nc2N)ccc1OC.Cl | 88%
19 | CC(C)(C)c1ccc(Cc2cccc3nc(N)nc(N)c23)cc1 | 100%
20 | CCN(CC)c1ccc2nc(N)nc(N)c2c1.Cl | 93%

Row | Structure (SMILES) | Inhibition
21 | Cc1nc(C)c(-c2ccc(Oc3ccc(Cl)c(Cl)c3)cc2)c(O)c1Br | 97%
22 | CCCN(c1ccc(O)c(CN2CCCCC2)c1)c1ccc([N+](=O)[O-])cn1.O=C(O)C(=O)O | 99%
23 | CN=C(N)c1ccc(NC(=O)C=Cc2ccc(C(=O)Nc3ccc(C(N)=NC)cc3)cc2)cc1.Cl | 97%
24 | CN(C)C(=S)N/N=C1/C(=O)Nc2ccccc21 | 95%
25 | CCCc1cc(Cc2cnc(N)nc2N)cc2c1OC(C)(C)C2.Cl | 89%
26 | Cc1cccc(Cn2ccc3c4c(N)nc(N)nc4ccc32)c1 | 95%
27 | COc1ccccc1-c1nc2c(ccc3nc(N)nc(N)c32)[nH]1 | 100%
28 | COc1ccc2c(O)c(Br)c(C)nc2c1 | 89%
29 | Cl.O[C@@H](c1cc(C(F)(F)F)nc2c(C(F)(F)F)cccc12)[C@H]1CCCCN1 | 96% and 99%
30 | COc1cc(Cc2cnc(N)nc2N)cc(OCCCCNS(=O)(=O)C(F)(F)F)c1OC | 84%
31 | Cc1nc(C)c(-c2ccc(Oc3ccc(Cl)c(Cl)c3)cc2)c(O)c1Cl | 100%
32 | CC(C)c1ccc2c(c1)C(=O)c1ccc(C(=O)O)cc1S2(=O)=O | 93%
33 | Nc1nc(N)c2c(ccc3[nH]c(-c4ccccc4Cl)nc32)n1 | 100%
34 | CCN(C)C(=O)n1ncc2c3c(N)nc(N)nc3ccc21 | 95%
35 | Nc1nc(N)c2c(Oc3cccc(Cl)c3)cccc2n1 | 97%
36 | CCCCc1nc2nc(N)nc(N)c2cc1CCC | 97%
37 | CN(C)S(=O)(=O)n1ncc2c3c(N)nc(N)nc3ccc21.Cl | 96%
38 | Cc1ccc(Cc2cccc3nc(N)nc(N)c23)cc1 | 92%
39 | N=C(N)NC(=O)Nc1ccc(Cl)c(C(F)(F)F)c1 | 100%
40 | CCCc1cc(Cc2cnc(N)nc2N)c2cccnc2c1OC | 98%

Tested on: Plasmodium falciparum
Experiment: GSK_TCMDC: Inhibition of Plasmodium falciparum Dd2 in whole red blood cells, using parasite LDH activity as an index of growth. Test compounds present at 2uM
Format: functional

Row | Structure (SMILES) | Inhibition [%]
41 | COc1ccc2nc3cc(Cl)ccc3c(Nc3ccc(Oc4ccc(Nc5c6ccc(Cl)cc6nc6ccc(OC)cc56)cc4)cc3)c2c1.Cl | 93
42 | Cc1nc(C)c(-c2ccc(Oc3ccc(OC(F)(F)F)cc3)cc2)c(OC(=O)c2ccc(CN(C)C)cc2)c1Cl | 98
43 | COc1ccc(-c2cnc(N)nc2N)cc1Cl | 1
44 | COc1cccc(Cn2ccc3c4c(N)nc(N)nc4ccc32)c1 | 96
45 | COCCOCCOCCn1ccc2c3c(N)nc(N)nc3ccc21 | 0
46 | CC(C)c1ccc(Cn2cc(-c3ccncc3)c3cc(OCc4ccccc4)ccc32)cc1.Cl | 88
47 | CCC(=C(CC)c1ccc(O)c(CNC2CCCCC2)c1)c1ccc(O)c(CNC2CCCCC2)c1.Cl | 100
48 | CC(=O)Nc1ccc(OCCCCCOc2ccc(NC(C)=O)cc2Cl)c(Cl)c1 | 0
49 | COc1cc(Cc2cnc(N)nc2N)cc(OCCCC#N)c1OC | 0
50 | CCNCCCC(C)Nc1ccnc2cc(Cl)ccc12.O=C(O)C(=O)O (stereo not given) | 0
51 | COc1cc2c(cc1OC)C(C)(C)CN1Cc3c(c(CO)c(OC)c(OC)c3OC)CC21.Cl (stereo not given) | 9
52 | CCCCCCCCCC(=O)NCC1CC(Br)=NO1 (stereo not given) | 42
53 | COc1ccc(Cc2cnc3nc(N)nc(N)c3c2C)cc1OC.O=S(=O)(O)CCO | 97
54 | CC(C)CNc1nc(N)nc2ccc3c(ccn3CC(C)C)c12 | 51
55 | Nc1nc(N)c(-c2ccccc2)c(=O)[nH]1 | 0
56 | CCOc1cc2ncnc(Nc3ccc(OCc4c(Cl)cccc4Cl)c(OC)c3)c2cc1OCC.Cl | 12
57 | Cl.c1ccc2c(c1)cc(CNCCCN1CCN(CCCNCc3cc4ccccc4c4ccccc34)CC1)c1ccccc12 | 98
58 | CCOc1cc(Cc2cnc(N)nc2N)ccc1OC.Cl | 0
59 | CC(C)(C)c1ccc(Cc2cccc3nc(N)nc(N)c23)cc1 | 51
60 | CCN(CC)c1ccc2nc(N)nc(N)c2c1.Cl | 0

Row | Structure (SMILES) | Inhibition [%]
61 | Cc1nc(C)c(-c2ccc(Oc3ccc(Cl)c(Cl)c3)cc2)c(O)c1Br | 96
62 | CCCN(c1ccc(O)c(CN2CCCCC2)c1)c1ccc([N+](=O)[O-])cn1.O=C(O)C(=O)O | 96
63 | CN=C(N)c1ccc(NC(=O)C=Cc2ccc(C(=O)Nc3ccc(C(N)=NC)cc3)cc2)cc1.Cl | 100
64 | CN(C)C(=S)N/N=C1/C(=O)Nc2ccccc21 | 96
65 | CCCc1cc(Cc2cnc(N)nc2N)cc2c1OC(C)(C)C2.Cl | 3
66 | Cc1cccc(Cn2ccc3c4c(N)nc(N)nc4ccc32)c1 | 98
67 | COc1ccccc1-c1nc2c(ccc3nc(N)nc(N)c32)[nH]1 | 93
68 | COc1ccc2c(O)c(Br)c(C)nc2c1 | 74
69 | Cl.O[C@@H](c1cc(C(F)(F)F)nc2c(C(F)(F)F)cccc12)[C@H]1CCCCN1 | 99
70 | COc1cc(Cc2cnc(N)nc2N)cc(OCCCCNS(=O)(=O)C(F)(F)F)c1OC | 0
71 | Cc1nc(C)c(-c2ccc(Oc3ccc(Cl)c(Cl)c3)cc2)c(O)c1Cl | 97
72 | CC(C)c1ccc2c(c1)C(=O)c1ccc(C(=O)O)cc1S2(=O)=O | 83
73 | Nc1nc(N)c2c(ccc3[nH]c(-c4ccccc4Cl)nc32)n1 | 100
74 | CCN(C)C(=O)n1ncc2c3c(N)nc(N)nc3ccc21 | 0
75 | Nc1nc(N)c2c(Oc3cccc(Cl)c3)cccc2n1 | 7
76 | CCCCc1nc2nc(N)nc(N)c2cc1CCC | 0
77 | CN(C)S(=O)(=O)n1ncc2c3c(N)nc(N)nc3ccc21.Cl | 0
78 | Cc1ccc(Cc2cccc3nc(N)nc(N)c23)cc1 | 0
79 | N=C(N)NC(=O)Nc1ccc(Cl)c(C(F)(F)F)c1 | 13
80 | CCCc1cc(Cc2cnc(N)nc2N)c2cccnc2c1OC | 3
